Measured values: the supplement of paper PMC11172423
Values without a mark were called inactive.

system: Madurella mycetomatis MM55; experiment: growth relative to untreated control; higher = less inhibition, active = 20 or less; conditions: 25 µM
Description: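 Hyphal fragments of M. mycetomatis MM55 or F. senegalensis CBS197.79 in RPMI 1640/MOPS were exposed to each MMV COVID Box or Global Health Priority Box compound at 100 or 25 µM for 7 days at 37 °C. Viability was read with MTS (490 nm, M. mycetomatis) or resazurin (600 nm, F. senegalensis), background-corrected with a medium-only control and expressed as % growth relative to the untreated growth control. Inhibition of more than 80% was taken as growth inhibition.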

| Compound | growth |
| --- | --- |
| C[C@H]1O[C@@H](O[C@H]2[C@@H](O)C[C@H](O[C@H]3[C@@H](O)C[C@H](O[C@H]4CC[C@@]5(C)[C@H](CC[C@@H]6[C@@H]5CC[C@]5(C)[C@@H](C7=CC(=O)OC7)CC[C@]65O)C4)O[C@@H]3C)O[C@@H]2C)C[C@H](O)[C@@H]1O | 94.5% |
| COc1cccc2c1C(=O)c1c(O)c3c(c(O)c1C2=O)C[C@@](O)(C(=O)CO)C[C@@H]3O[C@H]1C[C@H](N)[C@H](O)[C@H](C)O1 | 116% |
| Cc1onc(-c2ccccc2)c1-c1ccc(S(N)(=O)=O)cc1 | 117% |
| OC1(CN2CCC(Oc3cccc(C(F)(F)F)c3)CC2)CCNC1 (stereo not given) | 5.37% (active) |
| COc1ccc2cc1Oc1ccc(cc1)C[C@H]1c3cc(c(OC)cc3CCN1C)Oc1c(O)c(OC)cc3c1[C@@H](C2)N(C)CC3 | 5.48% (active) |
| C[C@H]1O[C@@H](O[C@H]2[C@@H](O)C[C@H](O[C@H]3[C@@H](O)C[C@H](O[C@H]4CC[C@@]5(C)[C@H](CC[C@@H]6[C@@H]5C[C@@H](O)[C@]5(C)[C@@H](C7=CC(=O)OC7)CC[C@]65O)C4)O[C@@H]3C)O[C@@H]2C)C[C@H](O)[C@@H]1O | 82.1% |
| CCC(C)(C)n1nnnc1C(c1cc2ccc(C)cc2[nH]c1=O)N1CCN(c2ccccc2)CC1 (stereo not given) | 76.6% |
| COc1ccc2c(c1)c(CC(=O)O)c(C)n2C(=O)c1ccc(Cl)cc1 | 79.7% |
| CCN1CCN(Cc2ccc(-c3cc4c(N[C@H](C)c5ccccc5)[nH]cnc-4n3)cc2)CC1 | 97.8% |
| CC(C)c1cc(Oc2ccccc2)cc(C(C)C)c1NC(=S)NC(C)(C)C | 111% |
| C/C=C/C[C@@H](C)[C@@H](O)[C@H]1C(=O)N[C@@H](CC)C(=O)N(C)CC(=O)N(C)[C@@H](CC(C)C)C(=O)N[C@@H](C(C)C)C(=O)N(C)[C@@H](CC(C)C)C(=O)N[C@@H](C)C(=O)N[C@H](C)C(=O)N(C)[C@H](CC(C)C)C(=O)N(C)[C@@H](CC(C)C)C(=O)N(C)[C@@H](C(C)C)C(=O)N1C | 79% |
| Cc1ccc(C)c2sc(N(CCCn3ccnc3)C(=O)c3ccco3)nc12 | 5.97% (active) |
| CN1CCC(Oc2nc(Nc3ccccc3)nc3[nH]cc(-c4cnn(C)c4)c23)CC1 | 78.3% |
| CCOc1ccccc1NC(=O)Cn1c(=O)n(Cc2ccccc2)c(=O)c2c(C)c(C(=O)N(C)C)sc21 | 104% |
| CC(Nc1ccc2c(c1)OCCCO2)C(=O)Nc1cc(C(F)(F)F)ccc1N1CCOCC1 (stereo not given) | 97.8% |
| C=CCNc1nc(NCC=C)nc(N2CCN(C(c3ccc(F)cc3)c3ccc(F)cc3)CC2)n1 | 91.8% |
| CCCCC(=O)N(Cc1ccc(-c2ccccc2-c2nn[nH]n2)cc1)[C@H](C(=O)O)C(C)C | 82.1% |
| CCN(CC)CCOc1ccc(C(O)(Cc2ccc(Cl)cc2)c2ccc(C)cc2)cc1 (stereo not given) | 3.26% (active) |
| CCOc1ccc(Cc2nccc3cc(OCC)c(OCC)cc23)cc1OCC | 80.9% |
| FC(F)(F)c1ccnc(Nc2cn3cc(-c4ccc(N5CCOCC5)nc4)ccc3n2)n1 | 73.7% |

same assay, conditions: 100 µM

| Compound | growth |
| --- | --- |
| C[C@H]1O[C@@H](O[C@H]2[C@@H](O)C[C@H](O[C@H]3[C@@H](O)C[C@H](O[C@H]4CC[C@@]5(C)[C@H](CC[C@@H]6[C@@H]5CC[C@]5(C)[C@@H](C7=CC(=O)OC7)CC[C@]65O)C4)O[C@@H]3C)O[C@@H]2C)C[C@H](O)[C@@H]1O | 73.2% |
| COc1cccc2c1C(=O)c1c(O)c3c(c(O)c1C2=O)C[C@@](O)(C(=O)CO)C[C@@H]3O[C@H]1C[C@H](N)[C@H](O)[C@H](C)O1 | 72.5% |
| Cc1onc(-c2ccccc2)c1-c1ccc(S(N)(=O)=O)cc1 | 91.1% |
| OC1(CN2CCC(Oc3cccc(C(F)(F)F)c3)CC2)CCNC1 (stereo not given) | 12.9% (active) |
| COc1ccc2cc1Oc1ccc(cc1)C[C@H]1c3cc(c(OC)cc3CCN1C)Oc1c(O)c(OC)cc3c1[C@@H](C2)N(C)CC3 | 5.12% (active) |
| C[C@H]1O[C@@H](O[C@H]2[C@@H](O)C[C@H](O[C@H]3[C@@H](O)C[C@H](O[C@H]4CC[C@@]5(C)[C@H](CC[C@@H]6[C@@H]5C[C@@H](O)[C@]5(C)[C@@H](C7=CC(=O)OC7)CC[C@]65O)C4)O[C@@H]3C)O[C@@H]2C)C[C@H](O)[C@@H]1O | 90.8% |
| CCC(C)(C)n1nnnc1C(c1cc2ccc(C)cc2[nH]c1=O)N1CCN(c2ccccc2)CC1 (stereo not given) | 91.7% |
| COc1ccc2c(c1)c(CC(=O)O)c(C)n2C(=O)c1ccc(Cl)cc1 | 80.8% |
| CCN1CCN(Cc2ccc(-c3cc4c(N[C@H](C)c5ccccc5)[nH]cnc-4n3)cc2)CC1 | 46.8% |
| CC(C)c1cc(Oc2ccccc2)cc(C(C)C)c1NC(=S)NC(C)(C)C | 166% |
| C/C=C/C[C@@H](C)[C@@H](O)[C@H]1C(=O)N[C@@H](CC)C(=O)N(C)CC(=O)N(C)[C@@H](CC(C)C)C(=O)N[C@@H](C(C)C)C(=O)N(C)[C@@H](CC(C)C)C(=O)N[C@@H](C)C(=O)N[C@H](C)C(=O)N(C)[C@H](CC(C)C)C(=O)N(C)[C@@H](CC(C)C)C(=O)N(C)[C@@H](C(C)C)C(=O)N1C | 68.9% |
| Cc1ccc(C)c2sc(N(CCCn3ccnc3)C(=O)c3ccco3)nc12 | 7.8% (active) |
| CN1CCC(Oc2nc(Nc3ccccc3)nc3[nH]cc(-c4cnn(C)c4)c23)CC1 | 17.9% (active) |
| CCOc1ccccc1NC(=O)Cn1c(=O)n(Cc2ccccc2)c(=O)c2c(C)c(C(=O)N(C)C)sc21 | 109% |
| CC(Nc1ccc2c(c1)OCCCO2)C(=O)Nc1cc(C(F)(F)F)ccc1N1CCOCC1 (stereo not given) | 125% |
| C=CCNc1nc(NCC=C)nc(N2CCN(C(c3ccc(F)cc3)c3ccc(F)cc3)CC2)n1 | 83.9% |
| CCCCC(=O)N(Cc1ccc(-c2ccccc2-c2nn[nH]n2)cc1)[C@H](C(=O)O)C(C)C | 83.4% |
| CCN(CC)CCOc1ccc(C(O)(Cc2ccc(Cl)cc2)c2ccc(C)cc2)cc1 (stereo not given) | 3.33% (active) |
| CCOc1ccc(Cc2nccc3cc(OCC)c(OCC)cc23)cc1OCC | 83% |
| FC(F)(F)c1ccnc(Nc2cn3cc(-c4ccc(N5CCOCC5)nc4)ccc3n2)n1 | 132% |
